Bioassay records deposited in PubChem BioAssay by Broad Institute.
Tgondii IFNg = inhibitors of Toxoplasma gondii growth with IFN-gamma; Toxoplasma gondii growth in IFN-gamma-treated host cells; hits give low values; activity change, negative = inhibition, % (concentration not given with the values); 69,000 compounds, 3.8% hits; AID 1259416; in the data active = activity change below about -70%, passing the limit was not always enough;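 also: host cells are HeLa cells infected with Toxoplasma gondii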
Starred values were filed as active, the others as inactive; i = inactive. Shown is part of a subset that was picked to be rich in hits.

SMILES	Tgondii IFNg
Cc1cc(N2CCN(C(=O)[C@@H]3C[C@@H]4C=C[C@H]3C4)CC2)nc2ccccc12	-46
CCc1ccc(Nc2nc(C(=O)NCc3cccc(OC)c3)nc3ccccc23)cc1	-72*
COc1cc(CCC(=O)N2CCC3(CC2)Nc2cc(F)ccc2-n2cccc23)cc(OC)c1OC	37
Cc1nc(CN2CCCCC2CCc2ccc(O)cc2)co1 (centres undefined)	-3
CC(=O)N1[C@H](CN2CCCC2)C[C@H]2CN(C(=O)c3ccco3)CC[C@H]21	-4
CC1=NN(C)C(=O)/C1=N\OC(=O)c1ccc(Cl)cc1	-24
O=c1[nH]nc(CCCO)n1C1CCCC1	-5
CCc1ccc(CNC(=O)c2nnn(Cc3nc(-c4cccc(C)c4)oc3C)c2C)cc1	-80*
Cc1ccc(-c2nc(Cn3nnc(C(=O)NCc4ccco4)c3C)c(C)o2)cc1	0
COC(=O)CCN1CC(OCc2cccc(OC)c2)CN(C(=O)c2ccc(C)c(C)c2)CC1=O (centres undefined)	-6
Cn1cc(C(CNC(=O)Nc2ccccc2Cl)c2cccnc2)c2ccccc21 (centres undefined)	i
CCOC(=O)c1c(C)nc2ccccc2c1C(=O)O	9
O=C1CC2(CCN(c3nccs3)C2)CN1c1ccccc1 (centres undefined)	-3
O=C(NCc1ccccc1)N1CCC2(CC1)Nc1cc(F)ccc1-n1cccc12	146
O=C(c1cccc(Cl)c1)N1CCC(N2CCc3ccccc32)CC1	i
CC(C)Oc1ccc(C2NC(=O)c3ccccc3O2)cc1 (centres undefined)	-98*
COc1cc(C(F)(F)F)cc(C(F)(F)F)c1C(N)=O	-50
Cc1nc(-c2cccc(F)c2)sc1CCNC(=O)c1ccc(OC(C)C)cc1	-47
O=C1Nc2ccccc2C1Cc1cccs1 (centres undefined)	36
COCC1CN(C(=O)C2CC2)Cc2cnn(C)c21 (centres undefined)	87
CC(=O)N1CCC(NCCCn2ccc3ccccc32)CC1	-2
COc1cc2ncn(-c3cc(OCc4ccccc4C(F)(F)F)c(C(N)=O)s3)c2cc1OC	-88*
O=C(Cc1ccc(F)cc1)N1CCc2ncnc(C3CC3)c2CC1	4
COc1ccc(CN2C[C@H]3CN(C(=O)c4ccco4)CCO[C@@H]3C2)cc1	157
O=C(Cc1c[nH]c2ccccc12)N1CCC(C2CCCCN(Cc3ccccc3)C2=O)CC1 (centres undefined)	-35
SMILES	Tgondii IFNg
c1csc(-c2nnc3n2C2(CCCC2)Cc2ccccc2-3)c1	-97*
c1nc2c(n1CC1CC1)C(COCC1CCOCC1)CNC2 (centres undefined)	-38
CC1CN(C(=O)c2nc3c(n2C(C)C)CCN(Cc2ccccc2)C3)CC(C)O1 (centres undefined)	-49
CN(C)CCNC(=O)Nc1c[nH]c2ccccc2c1=O	-14
Cc1ccc(-c2nc(Cn3nnc(C(=O)NC4CCCC4)c3C)c(C)o2)cc1	-101*
Cc1ccc(NC(=O)c2ccc(CN3CCOCC3)cc2)c(C)c1	1
O=C(O)COCCN1CCN(C(c2ccccc2)c2ccc(Cl)cc2)CC1 (centres undefined)	18
c1ccc(-c2nc(N3CCC4(CCCO4)CC3)no2)cc1	292
CN(C)CCN(Cc1ccccc1)S(=O)(=O)NCc1ccccc1	2
O=C(NCc1ccc(N2CCCC2=O)cc1)c1cccc(Cl)c1	-3
COc1cccc(N2CC3(CCN(C(=O)NCc4cccc(F)c4)C3)CC2=O)c1 (centres undefined)	-39
COc1ccc(-c2ccc(C(=O)NCc3nnc4n3CCCC4)o2)cc1	7
C=C(C)C(C)(C)C(=O)NCC1CCN(Cc2cnc(C)nc2)CC1	4
COc1ccc(CNC(=O)Cn2ncc3c(N4CCCCC4)ncnc32)c(OC)c1	30
Oc1ccccc1CN1CCC(c2[nH]ncc2-c2cccc(C(F)(F)F)c2)CC1	-50
Cc1ccc(N2CCCC2=O)cc1S(=O)(=O)N1CCCCCC1c1cnn(C)c1 (centres undefined)	2
CN1CCNC(=O)C1CC(=O)NCCc1nccc(-c2ccccc2)n1 (centres undefined)	-6
COc1cccc(-n2cnc3ccccc32)n1	-90*
Cc1cn(CCNC(=O)CC2COc3ccc(C(=O)N(C)C)cc3N2C)nn1 (centres undefined)	-7
Cc1cc(S(=O)(=O)Nc2ccc3c(c2)CCC(=O)N3CC(C)C)ccc1F	-97*
CC(C)c1nccc(CN(C)Cc2cc(-c3ccccc3)no2)n1	2
COc1cccc(NC(=O)c2nc(Nc3ccccc3)c3ccccc3n2)c1	-76*
C[C@@H]1CN([C@H](C)CO)S(=O)(=O)c2ccc(-c3ccncc3)cc2O[C@H]1CN(C)S(C)(=O)=O	-104*
O=C(c1coc(-c2ccccc2)n1)N1CCN(Cc2noc(-c3ccccc3)n2)CC1	-1
Cc1oc(C2CCN(C(=O)c3cc(F)ccc3F)CC2)nc1C(=O)N1CCCC1	36
SMILES	Tgondii IFNg
Cc1ccc(C)n1NC(=O)c1ccccc1O	-95*
CC1(C)CC(=O)c2c(nc3ccccc3c2N)C1	23
O=C(NCCCn1cccn1)C1=NN(C2CCS(=O)(=O)C2)C(=O)CC1 (centres undefined)	-2
COc1cc(NC(=O)CNCc2cc(F)ccc2F)ccc1Cl	-5
O=C(Nc1ccc(Cl)cc1)c1c(O)c2cccnc2n(-c2cccc(F)c2)c1=O	-102*
COc1cc(C(=O)N2CCc3c([nH]c4ccccc34)C2c2ccccc2)cc(OC)c1OC (centres undefined)	177
CCN1C(=O)CCc2cc(NC(=O)Cc3cccs3)ccc21	3
Cc1nc(-c2ccc3c(c2)OCO3)cc(C(C)C)n1	-72*
Cc1cc(C)nc(N2CC(n3nc(C)cc3C)C2)n1	4
COc1ccc2c(c1)NC1(CCN(S(=O)(=O)c3ccc(C4CCCCC4)cc3)CC1)c1cccn1-2	-66
O=C(Nc1ccccc1)Nc1ccc(-n2ccc(C(F)(F)F)n2)cc1	-81*
Cc1nc(C)c(CC(=O)Nc2cccc(CCc3nc4ccccc4[nH]3)c2)s1	-7
C=CCC(=O)N(CC)CCOc1cccc(C)c1	24
O=C1CCc2cc(S(=O)(=O)N3CCCc4ccccc43)cc3c2N1CCC3	1
CCn1c(CC2CCN(CCc3ccccc3)CC2)n[nH]c1=O	-5
Nc1cc(-c2ccc(F)cc2)nc(N)n1	-8
Fc1cnc(N2CCC3(CC2)CC(N2CCOCC2)CO3)nc1 (centres undefined)	-1
COc1ccc(S(=O)(=O)N(C)C[C@H]2OCCCC[C@H](C)Oc3ccc(NC(=O)Cc4ccccc4)cc3C(=O)N([C@H](C)CO)C[C@@H]2C)cc1	-84*
CCn1cc(S(=O)(=O)N[C@@H]2CC[C@@H](N)C2)cn1	2
CCCS(=O)(=O)N1Cc2ccnn2CC(c2nc(C)no2)C1 (centres undefined)	4
CN1c2ccc(-c3ccccc3)cc2[C@@H]2[C@@H](CCN2C(=O)CC2CC2)[C@@H]1CO	-47
COCCN1C(=O)CCc2cc(NS(=O)(=O)c3cccc(OC)c3)ccc21	1
